Source: the supplement of paper PMC3334620
Whole data set: some 33,000 sequences, median “E-score (-0.5 to 0.5)” near -0.011, cut for the highest 2% near 0.28. For the sample, the highest values were picked, then their nearest neighbours and some sequences at random.

Each sequence was assayed against T1, Gcr1 (UniProt P07261) (assay: PBM E-score (8-mer binding enrichment) (E-score (-0.5 to 0.5)); higher = stronger / more preferred TF binding). Details: protein concentration: 100 nM; construct: GST-full length.
T1 sequence: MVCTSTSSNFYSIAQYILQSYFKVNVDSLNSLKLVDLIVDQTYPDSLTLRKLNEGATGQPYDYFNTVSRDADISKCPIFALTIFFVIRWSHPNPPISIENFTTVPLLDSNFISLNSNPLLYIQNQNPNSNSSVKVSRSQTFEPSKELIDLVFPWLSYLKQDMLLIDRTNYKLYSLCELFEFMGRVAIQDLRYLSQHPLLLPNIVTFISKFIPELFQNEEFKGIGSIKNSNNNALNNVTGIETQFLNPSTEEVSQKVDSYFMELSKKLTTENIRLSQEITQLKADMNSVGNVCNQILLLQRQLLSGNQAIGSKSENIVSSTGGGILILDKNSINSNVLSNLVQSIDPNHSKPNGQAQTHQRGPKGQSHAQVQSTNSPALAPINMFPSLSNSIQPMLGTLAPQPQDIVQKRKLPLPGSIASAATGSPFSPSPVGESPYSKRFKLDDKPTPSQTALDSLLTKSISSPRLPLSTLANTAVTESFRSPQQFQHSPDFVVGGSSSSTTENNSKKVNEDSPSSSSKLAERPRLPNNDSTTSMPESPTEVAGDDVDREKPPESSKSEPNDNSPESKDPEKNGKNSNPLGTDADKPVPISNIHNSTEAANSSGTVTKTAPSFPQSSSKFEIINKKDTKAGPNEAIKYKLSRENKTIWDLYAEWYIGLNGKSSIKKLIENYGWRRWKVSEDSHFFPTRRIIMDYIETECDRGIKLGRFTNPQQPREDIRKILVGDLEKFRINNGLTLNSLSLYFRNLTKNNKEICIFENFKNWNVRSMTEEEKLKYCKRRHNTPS
Outline: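 Bound GST-tagged yeast transcription factors, applied at about 100-200 nM to double-stranded universal all-10-mer Agilent arrays, were detected with fluorescent anti-GST. Scans were normalised with masliner. A modified Wilcoxon-Mann-Whitney statistic, the E-score, was assigned to each ungapped eight-base word pooled with its reverse complement by the Universal PBM Analysis Suite.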
In the case of CTTCCAAA, the “PBM E-score” value is reported as 0.338.
In the case of ATGTTGTC, the “PBM E-score” value is reported as -0.117.
For GGCTTTCA, the “PBM E-score” value was -0.109.
For GCTCGAGA, the “PBM E-score” value was -0.166.
ACTGCGTA was tested, and the “PBM E-score” value was 0.062.
GAATCCCC was tested, and the “PBM E-score” value was 0.0893.
In the case of GACGCCTC, the “PBM E-score” value is reported as 0.282.
For ATAATGGC, the “PBM E-score” value was -0.00297.
With GTACTTGA the “PBM E-score” value was -0.209.
For AGGGATTC, the “PBM E-score” value was 0.276.
With CCGCTAGA the “PBM E-score” value was -0.00443.
For CATGGTGC, the “PBM E-score” value was 0.0809.
With ACAGGAAC the “PBM E-score” value was 0.144.
For ACCAGCCT, the “PBM E-score” value was 0.0001.
With CGGAATTC the “PBM E-score” value was 0.242.
In the case of ACCCCGTA, the “PBM E-score” value is reported as -0.0035.
For TGATATCA, the “PBM E-score” value was 0.0841.
With CCAGAGCG the “PBM E-score” value was -0.144.
CGGAACCG was tested, and the “PBM E-score” value was 0.18.
AAGGCGAA was tested, and the “PBM E-score” value was -0.0278.
With GCACCCAC the “PBM E-score” value was 0.397.
For AATACAAC, the “PBM E-score” value was 0.0962.
For CGCACCCA, the “PBM E-score” value was 0.236.
In the case of AAGCCTTC, the “PBM E-score” value is reported as -0.191.
CCAGCTTA was tested, and the “PBM E-score” value was -0.0932.
For ACGCTGCT, the “PBM E-score” value was 0.34.
In the case of CCGTCCAC, the “PBM E-score” value is reported as 0.016.
AATAATGA was tested, and the “PBM E-score” value was 0.0865.
For GTGTCCAA, the “PBM E-score” value was 0.0511.
For AGTCCCGG, the “PBM E-score” value was 0.108.
For GGGAGTGA, the “PBM E-score” value was -0.0739.
With CCCCAGAA the “PBM E-score” value was 0.288.
CGGGATGC was tested, and the “PBM E-score” value was 0.332.
With CCGGTTGA the “PBM E-score” value was 0.0186.
For AACATTCG, the “PBM E-score” value was -0.0406.
With ACTAGCGG the “PBM E-score” value was -0.0781.
TGTTCAAA was tested, and the “PBM E-score” value was -0.014.
In the case of CCTTCTAA, the “PBM E-score” value is reported as -0.0438.
With CACCACTG the “PBM E-score” value was 0.167.
In the case of CTAGAAGC, the “PBM E-score” value is reported as 0.154.
AAGCCCGA was tested, and the “PBM E-score” value was 0.0664.
GGCTGCAA was tested, and the “PBM E-score” value was 0.128.
With AGGCAGCA the “PBM E-score” value was 0.0795.
For CGCAGCGC, the “PBM E-score” value was 0.15.
In the case of ACATACTG, the “PBM E-score” value is reported as 0.0904.
CTTCTATA was tested, and the “PBM E-score” value was 0.187.
In the case of GAGGACGC, the “PBM E-score” value is reported as 0.289.
In the case of ATAAAGGG, the “PBM E-score” value is reported as 0.123.
In the case of CAGAATCC, the “PBM E-score” value is reported as 0.161.
For GGTGGGGA, the “PBM E-score” value was 0.345.
With GCTTCCAC the “PBM E-score” value was 0.42.
With ATGGACGC the “PBM E-score” value was 0.262.
CTCTGCAC was tested, and the “PBM E-score” value was -0.0576.
In the case of AGAACCTA, the “PBM E-score” value is reported as 0.0206.
In the case of AGGAGCCG, the “PBM E-score” value is reported as 0.269.
AGTGGATG was tested, and the “PBM E-score” value was 0.394.
With GAATCCAA the “PBM E-score” value was 0.309.
With ACGTGTAT the “PBM E-score” value was 0.0211.
GACCTAGC was tested, and the “PBM E-score” value was -0.152.
With ACTGCAAG the “PBM E-score” value was -0.185.
ACACTATC was tested, and the “PBM E-score” value was -0.0774.
For ATAGTAGA, the “PBM E-score” value was 0.191.
ATTCCTAG was tested, and the “PBM E-score” value was -0.0289.
AAGCTCCG was tested, and the “PBM E-score” value was 0.00534.
GCGCTTAC was tested, and the “PBM E-score” value was -0.17.
With AGGTGCCA the “PBM E-score” value was 0.191.
For CTGGTGCA, the “PBM E-score” value was 0.216.
GACGCCCA was tested, and the “PBM E-score” value was 0.427.
In the case of AGGGATGC, the “PBM E-score” value is reported as 0.098.
For GCGAAGCC, the “PBM E-score” value was 0.1.
In the case of AGAAGCTC, the “PBM E-score” value is reported as 0.273.
CACCTGCC was tested, and the “PBM E-score” value was -0.127.
CGGGTGTC was tested, and the “PBM E-score” value was -0.116.
In the case of AGGAAGTG, the “PBM E-score” value is reported as 0.213.
For AGTTCCAT, the “PBM E-score” value was -0.107.
With AGTAGACG the “PBM E-score” value was 0.302.
With GAGGACGA the “PBM E-score” value was -0.0483.
CGGAAGTC was tested, and the “PBM E-score” value was -0.00248.
CGGCATCA was tested, and the “PBM E-score” value was 0.223.
For CTAAAGAC, the “PBM E-score” value was -0.0627.
For GCGTCCAA, the “PBM E-score” value was 0.372.
CGAACCTA was tested, and the “PBM E-score” value was -0.117.
CCCGACGG was tested, and the “PBM E-score” value was -0.158.
For CGACGCCG, the “PBM E-score” value was 0.349.
For CTGGAAAA, the “PBM E-score” value was -0.00671.
With ATTGCCGC the “PBM E-score” value was -0.0608.
With AGTGGACC the “PBM E-score” value was -0.0505.
For TGGAGCCA, the “PBM E-score” value was 0.205.
